uPA surface inh – cell surface uPA generation inhibition. Potency, µM (series often up to 38.3 µM), most hits filed as inhibitors. actives 0.31% (n = 330,000). cell surface uPA generation assay, qHTS; active = well fitted inhibition curve with a large enough effect; inconclusive = small, poorly fitted or top-dose-only effect; inactive = no such curve, though single readings can be large or run the other way; tested in mouse RAW 264.7 cells; note: nearly all actives have a fitted effect of over 55% in size
DT40 TDP1 no CPT – qHTS for Inhibitors of human tyrosyl-DNA phosphodiesterase 1 (TDP1): qHTS in cells in absence of CPT | actives 15% (n = 420,000) | Potency, µM (titrated, usually from 46.2 µM), most hits filed as inhibitors | DT40 Tdp1-/- hTDP1 cells, no CPT, ATP luminescence, 48 h; note: nearly all actives have a fitted effect of over 55% in size
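Readout: luminescence from CellTiter-Glo after 30 min in the dark at RT. Cells: DT40 Tdp1-/- with stable hTDP1, 400/well. Exposure: compounds alone, ≥48 hr, 37 °C.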
DT40 TDP1 CPT – growth inhibition of DT40 Tdp1-/-;hTDP1 cells with camptothecin (screen for TDP1 inhibitors); actives 12% (n = 420,000); AID 686979; chicken DT40 Tdp1-/-;hTDP1 cells + 20 nM CPT, ATP luminescence, 48 h; Potency, µM (highest dose often 46.2 µM), hits mostly inhibitors; note: nearly all actives have a fitted effect of over 55% in size
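Chicken DT40 Tdp1-/- cells stably complemented with human TDP1 were seeded at 400 cells/well in medium containing 20 nM camptothecin, exposed to pin-transferred compounds, and grown at 37 °C for at least 48 hr. Viability was read as ATP luminescence.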
HT1080 IDH1KD tx – kills HT-1080 cells with IDH1 knockdown; actives 2% (n = 360,000); HT-1080 IDH1 knockdown viability, ATP luminescence, 48 h; Potency, µM (series often up to 46.1 µM), hits mostly cytotoxic
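Assay cells: HT-1080 with IDH1 knockdown, 750 per well, RPMI/5% FBS. Exposure: 48 h at 37 °C following 2 h pre-incubation. Read: CellTiter-Glo luminescence; fitted concentration-response, curve class assigned.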
IL1B secr inh – inhibitors of inflammasome signaling (IL-1 beta secretion); THP-1 LPS/ATP IL-1B secretion, AlphaLISA, 16 h; active compounds read low; activity change, % at 57.5 µM; actives 4.7% (n = 360,000); AID 743279; in the data active = activity change below about -50%; inconclusive = mostly about -30% to -49%
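Secreted IL-1B measured by AlphaLISA bead assay after 16 h compound exposure of THP-1 cells; compounds (final up to 57.5 uM) added 1 h before LPS (250 ng/mL) and ATP (1.25 mM) stimulation; lower signal means less secretion.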
HT1080NT lethal – kills 2HG-producing HT-1080-NT fibrosarcoma cells; HT-1080-NT fibrosarcoma viability, CellTiter-Glo ATP luminescence, 48 h; Potency, µM (series often up to 46.1 µM), most hits filed as cytotoxic; actives 1.6% (n = 360,000);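 note: NT is the 2HG producing partner of a matched IDH1 knockdown line; nearly all actives have a fitted effect of over 55% in size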
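Viability by CellTiter-Glo luminescence after 48 h compound exposure at 37C of HT-1080-NT cells (750/well, RPMI, 5% FBS). % activity scaled between DMSO wells and medium-only wells, then curve-fitted and categorized by curve class.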
Numbers stand for hits; [ ] = another dose, or the depositor's remark. Hits are enriched below; roughly 19% of the tested compounds scored in any of these assays. Unless noted, calls come from the whole dose curve; as a rule, active = well fitted curve in the direction sought with a large enough effect; inconclusive = small, poorly fitted or top-dose-only effect, or another doubt; inactive = no such curve, though single readings can be large; an effect the other way counts as inactive or inconclusive.

Results for Clc1ccc(N=c2ssnc2Cl)cc1 ?
uPA surface inh: inactive; DT40 TDP1 no CPT: 15µM; DT40 TDP1 CPT: 10µM; HT1080 IDH1KD tx: inactive; IL1B secr inh: -85; HT1080NT lethal: inactive

What do the screens show for `O=C1C=C(c2cccc3c2Oc2ccccc2S3)C[C@@H](c2ccc(Cl)cc2)C1`?
uPA surface inh: inactive; DT40 TDP1 no CPT: inconclusive; DT40 TDP1 CPT: inconclusive; HT1080 IDH1KD tx: inactive; IL1B secr inh: inactive; HT1080NT lethal: inactive

Results for COc1cc(/C=N/NC(=S)NCc2ccco2)cc(OC)c1OC ?
uPA surface inh: inactive; DT40 TDP1 no CPT: inconclusive; DT40 TDP1 CPT: 16.4µM; HT1080 IDH1KD tx: inactive; IL1B secr inh: inactive; HT1080NT lethal: inactive

How did CC(=O)Nc1ccc(S(=O)(=O)N(C)CC(=O)OC(C)C(=O)NC2(C#N)CCCCC2)cc1 (stereo not drawn) do in these assays?
DT40 TDP1 no CPT: inactive; DT40 TDP1 CPT: inactive; HT1080 IDH1KD tx: inactive; IL1B secr inh: inactive; HT1080NT lethal: inactive

What do the screens show for `COc1cccc(-c2noc(C3CCCN(C(=O)c4ccccc4OC)C3)n2)c1` (stereo not drawn)?
uPA surface inh: inactive; DT40 TDP1 no CPT: inconclusive; DT40 TDP1 CPT: inconclusive; HT1080 IDH1KD tx: inactive; IL1B secr inh: inactive; HT1080NT lethal: inactive

What do the screens show for `COc1ccc(N2CCN(C(CNC(=O)C3CCCCC3)c3cccnc3)CC2)cc1` (stereo not drawn)?
uPA surface inh: inactive; DT40 TDP1 no CPT: inactive; DT40 TDP1 CPT: inactive; HT1080 IDH1KD tx: inactive; IL1B secr inh: inactive; HT1080NT lethal: inactive

How did Cc1csc(C(C)N(C)C(=O)c2cnn(-c3nccc(-c4cc(C)sc4C)n3)c2C)n1 (stereo not drawn) do in these assays?
DT40 TDP1 no CPT: inconclusive; DT40 TDP1 CPT: inactive[9.04 µM]

What do the screens show for `O=c1c2ccccc2nc(/C=C/c2cc(Br)ccc2O)n1CCO`?
uPA surface inh: inconclusive; DT40 TDP1 no CPT: 14.6µM; DT40 TDP1 CPT: inconclusive; HT1080 IDH1KD tx: inactive; IL1B secr inh: -97.7; HT1080NT lethal: inactive

What do the screens show for `COc1ccc(-c2cn3c(n2)sc2cc(C(=O)NC4CCCCCC4)ccc23)cc1`?
DT40 TDP1 no CPT: 7.3µM; DT40 TDP1 CPT: inconclusive

How did Cc1ccc(CNC(=O)C(=O)NCC2OCCCN2S(=O)(=O)c2ccc(F)cc2)cc1 (stereo not drawn) do in these assays?
uPA surface inh: inactive; DT40 TDP1 no CPT: inactive; DT40 TDP1 CPT: inactive; HT1080 IDH1KD tx: inactive; IL1B secr inh: inactive; HT1080NT lethal: inactive

How did CCc1sc(N(C(=O)Cc2ccccc2)c2ccccc2F)nc1-c1ccc(C)cc1 do in these assays?
uPA surface inh: inactive; DT40 TDP1 no CPT: 16.4µM; DT40 TDP1 CPT: inconclusive; HT1080 IDH1KD tx: inactive; IL1B secr inh: inactive; HT1080NT lethal: inactive

What do the screens show for `C=CCN=C(NC#N)SCC(=O)c1cccc(OC)c1`?
DT40 TDP1 no CPT: inactive; DT40 TDP1 CPT: inactive; HT1080 IDH1KD tx: inconclusive; IL1B secr inh: -57; HT1080NT lethal: inactive

Results for CCCCCNC(=O)c1c[nH]c2ccc(S(=O)(=O)N3CCC4(CC3)OCCO4)cc2c1=O ?
uPA surface inh: inactive; DT40 TDP1 no CPT: inconclusive; DT40 TDP1 CPT: inconclusive; HT1080 IDH1KD tx: inactive; IL1B secr inh: inactive; HT1080NT lethal: inactive

Results for COc1cc(-c2nc3cnccn3c2Nc2ccc3c(c2)OCCO3)ccc1O ?
uPA surface inh: inactive; DT40 TDP1 no CPT: inconclusive; DT40 TDP1 CPT: inconclusive; HT1080 IDH1KD tx: inactive; IL1B secr inh: inactive; HT1080NT lethal: inactive

What do the screens show for `COc1ccc2c(c1)[C@H]1[C@H](CO2)[C@H](c2ccccc2)[C@]2(C)C(=O)Nc3cc(OC)c(OC)cc3C(=O)N12`?
uPA surface inh: inconclusive; DT40 TDP1 no CPT: 20.6µM; DT40 TDP1 CPT: inconclusive; HT1080 IDH1KD tx: inconclusive; IL1B secr inh: inactive; HT1080NT lethal: inactive

How did CCN(Cc1ccccc1)c1ccccc1 do in these assays?
uPA surface inh: inactive; DT40 TDP1 no CPT: inactive; DT40 TDP1 CPT: inactive; HT1080 IDH1KD tx: inactive; IL1B secr inh: inactive; HT1080NT lethal: inactive

From PubChem BioAssay
